# Values of other authors, collected in PubChem BioAssay AID977608.
# Hit rate of the full screen: of about 4,300 compounds, about 4,300 (100%) were called active. No cut-off is given here; in the data, nearly all actives have IC50 up to about 1400 µM. So high a share suggests a set chosen from earlier hits. Some of the results follow. Where a SMILES comes first, the peptide text is derived from it. Square brackets hold non-standard residues; d marks the D form. Peptide text beside a SMILES is read from it. [ ]: non-standard residue; d: D form. Orn(CH(NH2)2) = NC(N)NCCC[C@H](N)C(=O)O
# Assay: literature IC50 values for PDB complexes, PDB-derived complexes (AID 977608)
# Conditions: PDB protein-ligand complexes
structure (smiles),measurement,setting,value
Cn1c(=O)c(C(=O)NCC(=O)O)c(O)c2ccccc21,IC50,"protein: EGL NINE HOMOLOG 1, PDB entry 4bqw",0.033 µM (active)
CO[C@H]1CN(c2nc(-c3ncnn3C)c(C(=O)O)s2)CC[C@H]1NC(=O)c1[nH]c(C)c(Cl)c1Br,IC50,"protein: DNA GYRASE SUBUNIT B, PDB entry 4bae",0.003 µM (active)
Nc1ccc(CC(=O)OCCc2ccccc2)c(C=O)c1,IC50,"protein: RHOMBOID PROTEASE GLPG, PDB entry 3zeb",0.74 µM (active)
Cc1ccc(S(=O)(=O)Nc2cc(Oc3ccccc3)ccc2C(=O)O)cc1,IC50,"protein: Genome polyprotein, PDB entry 4j0a",0.16 µM (active)
Cc1ccc(S(=O)(=O)Nc2ccc(Oc3ccccc3)cc2C(=O)O)cc1,IC50,"protein: Genome polyprotein, PDB entry 4j08",0.22 µM (active)
N=C[C@@H]1CCCN1C(=O)CNC12C[C@@H]3C[C@@H](CC(O)(C3)C1)C2,IC50,"protein: Dipeptidyl peptidase 4, PDB entry 3w2t",0.0292 µM (active)
O=C(O)c1sc(-c2ccccc2)cc1N1C(=O)CC[C@@H]1C1CCCCC1,IC50,"protein: NS5B, PDB entry 4tn2",0.12 µM (active)
Cc1[nH]ncc1-c1ccc(F)cc1,IC50,"protein: Adenylate cyclase type 10 hsolAC, PDB entry 4oz2",1000 µM (active)
Cc1[nH]ncc1-c1ccccc1Cl,IC50,"protein: Adenylate cyclase type 10 hsolAC, PDB entry 4oyo",300 µM (active)
O=c1c2ccccc2oc2c(Cc3ccc(O)cc3)[nH]c(-c3cccs3)c12,IC50,"protein: cGMP-specific 3',5'-cyclic Phosphodiesterase-5 (PDE5), PDB entry 4md6",0.017 µM (active)
CC(=N)C[C@@H](c1ccccc1)[C@]12Nc3cc(C)c(C)cc3N(C[C@H](O)[C@H](O)[C@H](O)CO[P+](O)(O)O[P+](O)(O)OC[C@H]3O[C@@H](n4cnc5c(N)ncnc54)[C@H](O)[C@@H]3O)[C@@H]1NC(=O)NC2=O,IC50,"protein: LYSINE-SPECIFIC HISTONE DEMETHYLASE 1A, PDB entry 4uva",1.78 µM (active)
Cc1cc2c(cc1C)N1[C@@](C)(N)CC(c3ccccc3)[C@]13C(=O)NC(=O)N[C@H]3N2C[C@H](O)[C@H](O)[C@H](O)CO[P+](O)(O)O[P+](O)(O)OC[C@H]1O[C@@H](n2cnc3c(N)ncnc32)[C@H](O)[C@@H]1O (some centres not stated),IC50,"protein: LYSINE-SPECIFIC HISTONE DEMETHYLASE 1A, PDB entry 4uvb",3.26 µM (active)
Cc1cc2c(cc1C)N([C@@](N)(CCc1ccccc1)c1ccccc1)C1C(=O)NC(=O)N=C1N2C[C@H](O)[C@H](O)[C@H](O)CO[P+](O)(O)O[P+](O)(O)OC[C@H]1O[C@@H](n2cnc3c(N)ncnc32)[C@H](O)[C@@H]1O (some centres not stated),IC50,"protein: LYSINE-SPECIFIC HISTONE DEMETHYLASE 1A, PDB entry 4uvc",0.131 µM (active)
CCC(=N)C[C@@H](c1ccccc1)[C@]12Nc3cc(C)c(C)cc3N(C[C@H](O)[C@H](O)[C@H](O)CO[P+](O)(O)O[P+](O)(O)OC[C@H]3O[C@@H](n4cnc5c(N)ncnc54)[C@H](O)[C@@H]3O)[C@@H]1NC(=O)NC2=O,IC50,"protein: LYSINE-SPECIFIC HISTONE DEMETHYLASE 1A, PDB entry 4uv9",0.975 µM (active)
Cc1cc2c(cc1C)N(C[C@H](O)[C@H](O)[C@H](O)CO[P+](O)(O)O[P+](O)(O)OC[C@H]1O[C@@H](n3cnc4c(N)ncnc43)[C@H](O)[C@@H]1O)[C@@H]1NC(=O)NC(=O)[C@@]1([C@@H](CC(=N)Cc1ccccc1)c1ccccc1)N2,IC50,"protein: LYSINE-SPECIFIC HISTONE DEMETHYLASE 1A, PDB entry 4uv8",0.335 µM (active)
O=C(O)c1nc(-c2ccc3cccc(N=Nc4nc5ccccc5s4)c3c2)sc1CCCCc1ccccc1,IC50,"protein: BCL-2-LIKE PROTEIN 1, PDB entry 3zlo",0.0015 µM (active)
CC[C@H](C)[C@H](NC(=O)[C@H](C)NC(=O)[C@H](CC(N)=O)NC(=O)[C@@H]1CCCN1C(=O)[C@@H](N)CC(C)C)C(=O)NCC(=O)N[C@@H](CCCNC(N)N)C(=O)O (H-LPNAIG[Orn(CH(NH2)2)]-OH),IC50,"protein: Low-density lipoprotein receptor-related protein 6, PDB entry 3sov",61 µM (active)
C#CC[C@H](NC(=O)[C@@H](NC(=O)[C@H](CC(C)C)NC(=O)[C@@H](NC(=O)CNC(=O)[C@@H](NC(=O)CNC(=O)[C@H](C)NC(=O)[C@@H](CCC)NC(=O)[C@](C)(N)c1ccccc1)[C@@H](C)CC)[C@@H](C)CC)[C@@H](C)O)C(=O)O,IC50,"protein: HLA class I histocompatibility antigen, A-2 alpha chain HLA-A 0201, PDB entry 4wj5",0.51 µM (active)
CC[C@H](C)[C@H](NC(=O)[C@@H](NC(=O)[C@@H](NC(=O)[C@H](CCCNC(N)N)NC(=O)[C@H](CCCCN)NC(=O)[C@H](CO)NC(=O)[C@H](CCCNC(N)N)NC(=O)CNC(=O)[C@@H](NC(=O)[C@H](CCC(N)=O)NC(=O)CNC(=O)[C@H](CC(C)C)NC(=O)[C@H](CCCCN)NC(=O)[C@@H]1CCCN1C(=O)[C@@H]1CCCN1C(=O)[C@H](CCCNC(N)N)NC(=O)[C@@H](N)CCCCN)[C@@H](C)CC)C(C)C)C(C)C)C(=O)O (H-K[Orn(CH(NH2)2)]PPKLGQIG[Orn(CH(NH2)2)]SK[Orn(CH(NH2)2)]VVI-OH),IC50,"protein: Calcium/calmodulin dependent protein kinase II, PDB entry 3kl8",0.12 µM (active)
NCCCC[C@H](N)C(=O)N[C@@H](CCCNC(N)N)C(=O)N1CCC[C@H]1C(=O)N1CCC[C@H]1C(=O)N1CCC[C@H]1C(=O)N1CCC[C@H]1C(=O)N1CCC[C@H]1C(=O)N1CCC[C@H]1C(=O)NCC(=O)O (H-K[Orn(CH(NH2)2)]PPPPPPG-OH),IC50,"protein: cortactin isoform a, PDB entry 2d1x",7.9 µM (active)
CC[C@H](C)[C@H](NC(=O)[C@H](CO[P+](O)(O)O)NC(=O)[C@H](C)NC(=O)[C@H](CCC(N)=O)NC(=O)[C@@H](N)CCCNC(N)N)C(=O)N[C@@H](CCC(=O)O)C(=O)N[C@@H](CC(C)C)C(=O)N1CCC[C@H]1C(=O)N[C@@H](CO)C(=O)N[C@@H](CCSC)C(=O)O,IC50,"protein: HLA class I histocompatibility antigen, PDB entry 3bh8",0.0112 µM (active)
CC[C@H](C)[C@H](NC(=O)[C@H](CCCNC(N)N)NC(=O)CNC(=O)[C@@H](NC(=O)[C@@H](NC(=O)[C@@H](NC(=O)[C@@H](NC(=O)[C@H](CO)NC(=O)CNC(=O)CN)C(C)C)C(C)C)[C@@H](C)CC)C(C)C)C(=O)N[C@H](C(=O)N[C@@H](CC(C)C)C(=O)N[C@@H](CO)C(=O)O)[C@@H](C)CC (HELM PEPTIDE1{G.G.S.V.V.I.V.G.[NC(N)NCCC[C@H](N[*:1])C(=O)[*:2]].I.I.L.S}$$$$V2.0),IC50,"protein: Genome polyprotein (D1194V mutation), PDB entry 4i32",0.058 µM (active)
same,IC50,"protein: Genome polyprotein (R1181K mutation), PDB entry 4i33",0.0047 µM (active)
same,IC50,"protein: Genome polyprotein, PDB entry 4i31",0.00048 µM (active)
CCCNc1nc(N)c(C(=O)c2ccc(Cl)s2)s1,IC50,"protein: Cyclin-dependent kinase 2, PDB entry 3s00",12 µM (active)
CNc1cc(-c2cccc(Cl)c2Cl)nc(N)n1,IC50,"protein: 7,8-dihydro-8-oxoguanine triphosphatase, human MTH1 protein, PDB entry 4n1t",0.0008 µM (active)
Nc1nc(NC2C=C2)cc(-c2cccc(Cl)c2Cl)n1,IC50,"protein: 7,8-dihydro-8-oxoguanine triphosphatase, human MTH1 protein, PDB entry 4n1u",0.005 µM (active)
